Consider 56 compounds from PubChem BioAssay (Tox21).

For assay [1], the target named is Acetylcholinesterase (Homo sapiens) (UniProt P22303). The assay can be described thus: Acetylcholinesterase (AChE) small molecule antagonists: colormetric cell-based qHTS assay (AID 1347395). Note: nearly all actives have a fitted effect of over 30% in size. Note: potency is the fitted concentration of half-maximal effect. The method in brief:
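AChE inhibition read colorimetrically via DTNB–thiocholine in SH-SY5Y cells. Compound 30 min, substrate 90 min, both 37 C.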
On the technique in general: In qHTS, concentration-response curves come from the screen itself.

For assay [2] the target is unchanged. The assay is described as follows: Acetylcholinesterase (AChE) small molecule antagonists: enzyme-based qHTS assay (AID 1347397). Note: nearly all actives have a fitted effect of over 55% in size. The following applies: Potency: AChE enzyme activity inhibition; outcome: AChE enzyme activity inhibition. The method in brief:
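Absorbance-based detection of thiocholine with DTNB served as the read-out. Recombinant human AChE was exposed to compound for 30 min at RT before a 10 min RT incubation with acetylthiocholine.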

For assay [3] the target is unchanged. The assay is described as follows: Acetylcholinesterase (AChE) small molecule antagonists: fluorescence cell-based qHTS assay (AID 1347398). Note: nearly all actives have a fitted effect of over 50% in size. Note: potency is the fitted concentration of half-maximal effect. The following applies: Potency: AChE activity; outcome: AChE activity. Put shortly: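 Fluorimetric cell-based assay: intact SH-SY5Y cells, 30 min compound preincubation at 37 C, acetylthiocholine substrate with thiol probe Thiolite Green, 40 min RT development, fluorescence 490/520 nm.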

For assay [4] the target is unchanged. The assay can be described thus: Acetylcholinesterase (AChE) small molecule antagonists: enzyme-based qHTS assay with human liver microsomes (AID 1347399). Note: nearly all actives have a fitted effect of over 60% in size. The following applies: Potency: qHTS inhibition; outcome: qHTS inhibition. The method in brief:
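Recombinant human AChE (50 mU/mL in the enzyme mix) and human liver microsomes (0.25 mg/mL final) were preincubated with compound and NADPH (0.25 mg/mL final) for 30 min at 37 C. Acetylthiocholine/DTNB was then added; thiocholine was read colorimetrically after 10 min at room temperature.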

Results filed as inconclusive are left out. Some structures have more than one record in an assay (separate samples or runs), and their calls can disagree. Activity calls are given as the source filed them. Calls come from the whole dose curve.
% is set by controls: 0 for no effect and ±100 for the full control effect.

Sequence of Acetylcholinesterase (Homo sapiens) (P22303 whole entry, looked up): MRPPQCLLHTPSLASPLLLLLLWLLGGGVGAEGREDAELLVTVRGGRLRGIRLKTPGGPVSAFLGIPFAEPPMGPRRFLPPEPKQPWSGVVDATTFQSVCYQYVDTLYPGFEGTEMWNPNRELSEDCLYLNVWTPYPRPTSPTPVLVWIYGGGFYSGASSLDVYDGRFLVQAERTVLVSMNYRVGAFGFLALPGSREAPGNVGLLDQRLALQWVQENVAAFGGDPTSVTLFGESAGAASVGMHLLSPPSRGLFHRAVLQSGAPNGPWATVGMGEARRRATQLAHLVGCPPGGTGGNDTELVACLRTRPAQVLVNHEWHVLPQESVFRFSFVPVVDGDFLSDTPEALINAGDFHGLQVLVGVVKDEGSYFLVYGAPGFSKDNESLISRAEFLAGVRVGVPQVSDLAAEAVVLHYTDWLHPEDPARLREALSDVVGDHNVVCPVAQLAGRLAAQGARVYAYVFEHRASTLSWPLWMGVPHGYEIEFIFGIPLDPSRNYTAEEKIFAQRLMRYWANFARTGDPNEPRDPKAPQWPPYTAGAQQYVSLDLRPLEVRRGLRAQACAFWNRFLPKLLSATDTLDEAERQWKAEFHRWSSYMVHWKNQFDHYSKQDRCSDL

For the compound `CCn1cc(C(=O)O)c(=O)c2cc(F)c(N3CCN(C)CC3)cc21`, the activity, negative = inhibition in assay [1] was 2.04% [at 23.6 µM] (inactive). In addition, the activity change, negative = inhibition is -0.504% [at 23.6 µM] (inactive) in assay [2], 2.98% [at 23.8 µM] (inactive) in assay [3] and -0.336% [at 23.6 µM] (inactive) in assay [4].

Regarding `FC(F)(F)c1ccccc1-n1ccnc1`, the Potency entry in assay [1], in assay [2], in assay [3] and in assay [4] was “inactive” throughout.

Turning to `C/C=C/C(=O)N(CC)c1ccccc1C`, the Potency result in assay [1], in assay [2], in assay [3] and in assay [4] was “inactive” each time.

Take `C=Cc1ccc(C)cc1`: the Potency entry in assay [1], in assay [2], in assay [3] and in assay [4] was “inactive” each time.

In the case of `CCN(CC)C(=O)C1CN2CCc3cc(OC)c(OC)cc3C2CC1OC(C)=O` (centres undefined), the Potency result in assay [1], in assay [2], in assay [3] and in assay [4] was “inactive” in each case.

Take `Cc1cccc2c1cc1ccc3cccc4ccc2c1c34`: the Potency result in assay [1], in assay [2], in assay [3] and in assay [4] was “inactive” each time.

Turning to `C#C[C@]1(O)CC[C@H]2[C@@H]3CCc4cc(OC)ccc4[C@H]3CC[C@@]21C`, the Potency result in assay [1], in assay [2], in assay [3] and in assay [4] was “inactive” each time.

For the compound `NC(N)=O`, the Potency result in assay [1], in assay [2], in assay [3] and in assay [4] was “inactive” in each case.

Take `CCCC(O)C(CC)CO` (centres undefined): the Potency entry in assay [1], in assay [2], in assay [3] and in assay [4] was “inactive” each time.

As to `CCCCCCCCCCCC(=O)N(C)CC(=O)O`, the Potency entry in assay [1], in assay [2], in assay [3] and in assay [4] was “inactive” throughout.

Regarding `Nc1ccc(/C=C/c2ccc(N)cc2S(=O)(=O)O)c(S(=O)(=O)O)c1`, the activity, negative = inhibition in assay [1] is -0.352% [at 0.435 µM] (inactive). The activity change, negative = inhibition in assay [2] is -0.809% [at 0.435 µM] (inactive); in assay [3], 2.35% [at 0.439 µM] (inactive); in assay [4], -0.084% [at 0.435 µM] (inactive).

Take `OCCSc1ccccc1`: the Potency entry in assay [1], in assay [2], in assay [3] and in assay [4] was “inactive” throughout.

For `Nc1cc(Cl)c(N)c(Cl)c1`, the Potency is 79 µM (active) and inactive in assay [1]; 55.9 µM (active) and inactive in assay [3]. In addition, the Potency entry in assay [2] and in assay [4] was “inactive” in each case.

For `Nc1[nH]c(=O)ncc1F`, the Potency entry in assay [1], in assay [2], in assay [3] and in assay [4] was “inactive” throughout.

Consider `COC(=O)c1cc(Cl)c(NC(C)=O)cc1OC`, for which, in assay [1], the Potency is 27.5 µM (active). For the same compound, the Potency entry in assay [2], in assay [3] and in assay [4] was “inactive” throughout.

Regarding `Nc1cc(-c2ccncc2)c[nH]c1=O`, the Potency entry in assay [1], in assay [2], in assay [3] and in assay [4] was “inactive” in each case.

With `CCC(CC)(CC(=O)Nc1cccc(/C=C/c2nc(C3CCC3)cs2)c1)C(=O)O`, the Potency result in assay [1], in assay [2], in assay [3] and in assay [4] was “inactive” each time.

Regarding `COc1ccc(C(=O)c2ccccc2)c(O)c1`, the Potency entry in assay [1], in assay [2], in assay [3] and in assay [4] was “inactive” throughout.

Turning to `BrC1CCC(Br)C(Br)CCC(Br)C(Br)CCC1Br` (centres undefined), the Potency result in assay [1], in assay [2], in assay [3] and in assay [4] was “inactive” each time.

Take `CC(CCO)CC(C)(C)C` (centres undefined): the Potency result in assay [1], in assay [2], in assay [3] and in assay [4] was “inactive” each time.

For `Cn1c(=O)c2c(ncn2CCO)n(C)c1=O`, the Potency entry in assay [1], in assay [2], in assay [3] and in assay [4] was “inactive” throughout.

Consider `CCCC(CC)c1ccccc1` (centres undefined), for which the Potency result in assay [1], in assay [2], in assay [3] and in assay [4] was “inactive” each time.

As to `CCN(CCC#N)c1ccc(N=Nc2c(Cl)cc([N+](=O)[O-])cc2Cl)cc1`, the Potency result in assay [1], in assay [2], in assay [3] and in assay [4] was “inactive” throughout.

For the compound `O=CCCCC=O`, the Potency result in assay [1], in assay [2], in assay [3] and in assay [4] was “inactive” in each case.

In the case of `O=C(OCCOCCO)c1ccccc1Nc1cccc(C(F)(F)F)c1`, the Potency result in assay [1], in assay [2], in assay [3] and in assay [4] was “inactive” throughout.

As to `CC1(C)OC[C@@H](COC(=O)CCc2ccc(OC[C@@H](O)CNCCNC(=O)N3CCOCC3)cc2)O1`, the Potency result in assay [1], in assay [2], in assay [3] and in assay [4] was “inactive” in each case.

In the case of `O=C(O)C(=O)Cc1ccccc1`, the Potency result in assay [1], in assay [2], in assay [3] and in assay [4] was “inactive” in each case.

On to `OCCOc1cccc(OCCO)c1`, for which the Potency entry in assay [1], in assay [2], in assay [3] and in assay [4] was “inactive” throughout.

On to `CCNCCO`, for which the Potency entry in assay [1], in assay [2], in assay [3] and in assay [4] was “inactive” in each case.

With `CCCCCCC=O`, the Potency result in assay [1], in assay [2], in assay [3] and in assay [4] was “inactive” each time.

`Nc1nccs1`: the Potency result in assay [1], in assay [2], in assay [3] and in assay [4] was “inactive” in each case.

Take `BrC(Br)C(Br)Br`: the Potency entry in assay [1], in assay [2], in assay [3] and in assay [4] was “inactive” throughout.

`CC(=O)Nc1ccc(C(=O)CCl)cc1`: the Potency result in assay [1], in assay [2], in assay [3] and in assay [4] was “inactive” in each case.

For the compound `CN1CCC[C@H]1c1cccnc1`, the Potency result in assay [1], in assay [2], in assay [3] and in assay [4] was “inactive” throughout.

For `CC(=O)[C@H]1CC[C@H]2[C@@H]3CC=C4C[C@@H](O)CC[C@]4(C)[C@H]3CC[C@]12C`, the Potency result in assay [1], in assay [2], in assay [3] and in assay [4] was “inactive” in each case.

Consider `CCn1ccnc1CC1COc2ccccc2O1` (centres undefined), for which the Potency entry in assay [1], in assay [2], in assay [3] and in assay [4] was “inactive” in each case.

As to `O=C(O)c1ccccc1Nc1cccc(C(F)(F)F)c1`, the Potency entry in assay [1], in assay [2], in assay [3] and in assay [4] was “inactive” each time.

Consider `Nc1ccc(Nc2ccccc2)cc1`, for which the Potency entry in assay [1], in assay [2], in assay [3] and in assay [4] was “inactive” throughout.

`c1ccc2cc3c(ccc4ccccc43)cc2c1`: the Potency entry in assay [1], in assay [2], in assay [3] and in assay [4] was “inactive” each time.

Regarding `CCOC(=O)CN1CCCC1=O`, the Potency result in assay [1], in assay [2], in assay [3] and in assay [4] was “inactive” throughout.

Consider `C=CCc1cc(OC)c(O)c(C(=O)NCCO)c1`, for which the Potency result in assay [1], in assay [2], in assay [3] and in assay [4] was “inactive” each time.

Regarding `CCCCCCCCCCOc1cc2c(=O)c(C(=O)OCC)c[nH]c2cc1OCC`, in assay [1], the activity, negative = inhibition was 1.43% [at 10.5 µM] (inactive). The activity change, negative = inhibition in assay [2] was 0.693% [at 10.5 µM] (inactive); in assay [3], -0.416% [at 10.5 µM] (inactive); in assay [4], -5.96% [at 10.5 µM] (inactive).

As for `CCc1cc(Cl)c(OC)c(C(=O)NC[C@@H]2CCCN2CC)c1O`, the Potency entry in assay [1], in assay [2], in assay [3] and in assay [4] was “inactive” each time.

With `CC(CC=O)CCCC(C)(C)O` (centres undefined), the Potency result in assay [1], in assay [2], in assay [3] and in assay [4] was “inactive” each time.

On to `CCCCC(O)/C=C(C)/C=C/C=C/C(=O)N1CCCC1=O` (centres undefined), for which the Potency result in assay [1], in assay [2], in assay [3] and in assay [4] was “inactive” in each case.

Take `CC(=O)N/N=C/c1ccc([N+](=O)[O-])o1`: the Potency entry in assay [1], in assay [2], in assay [3] and in assay [4] was “inactive” each time.

Regarding `C[C@H](N)[C@H](O)c1cccc(O)c1`, the Potency result in assay [1], in assay [2], in assay [3] and in assay [4] was “inactive” in each case.

For the compound `CCOC(=O)/C=C/c1ccccc1`, the Potency entry in assay [1], in assay [2], in assay [3] and in assay [4] was “inactive” throughout.

Regarding `COc1ccc(CCN(C)CCCN2CCc3cc(OC)c(OC)cc3CC2=O)cc1OC`, the Potency entry in assay [1], in assay [2], in assay [3] and in assay [4] was “inactive” in each case.

On to `COc1ccc(OC)c(N=Nc2c(O)ccc3ccccc23)c1`, for which the Potency result in assay [1], in assay [2], in assay [3] and in assay [4] was “inactive” in each case.

Regarding `Nc1ccccc1N`, the Potency result in assay [1], in assay [2], in assay [3] and in assay [4] was “inactive” each time.

With `N[C@@H](CSSC[C@H](N)C(=O)O)C(=O)O`, in assay [1], the activity, negative = inhibition was 3.18% [at 0.435 µM] (inactive). For the same compound, the activity change, negative = inhibition in assay [2] was 0.405% [at 0.435 µM] (inactive); in assay [3], 2.04% [at 0.439 µM] (inactive); in assay [4], -2.13% [at 0.435 µM] (inactive).

As for `O=c1c(-c2ccc(O)cc2)coc2cc(O)cc(O)c12`, the Potency result in assay [1], in assay [2], in assay [3] and in assay [4] was “inactive” throughout.

In the case of `COCc1c(C(C)C)nc(C(C)C)c(/C=C/[C@@H](O)C[C@@H](O)CC(=O)O)c1-c1ccc(F)cc1`, the Potency entry in assay [1], in assay [2], in assay [3] and in assay [4] was “inactive” throughout.

On to `O=C(c1ccccc1)c1ccc(Cl)cc1`, for which the Potency entry in assay [1], in assay [2], in assay [3] and in assay [4] was “inactive” throughout.

For the compound `CCC(C)c1ccccc1O` (centres undefined), the Potency entry in assay [1], in assay [2], in assay [3] and in assay [4] was “inactive” each time.
